Bioassay records: PubChem BioAssay, National Center for Advancing Translational Sciences (NCATS)
TDP1 cell noCPT: qHTS for Inhibitors of human tyrosyl-DNA phosphodiesterase 1 (TDP1): qHTS in cells in absence of CPT; DT40 Tdp1-/- hTDP1 cells, no CPT, ATP luminescence, 48 h; Potency, µM (highest dose often 46.2 µM), without a hit: at the highest dose activity change, negative = growth inhibition, actives largely listed as inhibitors; 420,000 tested, 15% active; AID 686978, 2013; note: potency is the fitted concentration of half-maximal effect; % is set by controls: 0 for no effect and ±100 for the full control effect; nearly all actives have a fitted effect of over 55% in size
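Camptothecin absent (DMSO only). Human TDP1-complemented DT40 knockout cells, 400 cells/well, 37 °C for minimum 48 hr; ATP measured via CellTiter-Glo, 30 min dark incubation, luminescence.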
HepG2 tox: qHTS for Inhibitors of TGF-b: Cytotox Counterscreen; 410,000 tested, 0.76% active; AID 588856, 2011; HepG2 CAGA-GFP viability, ATP luminescence, 18 h; Potency, µM (series often up to 46.1 µM), for inactives: top-dose activity change, negative = cytotoxicity, most hits filed as cytotoxic; note: potency is the fitted concentration of half-maximal effect
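CellTiter-Glo luminescence gave cytotoxicity after 18 hours at 37 degrees C. The cells were HepG2 CAGA-GFP in 1% FBS DMEM, stimulated with 500 pg/mL TGF-beta after compound addition. %Activity was normalised to no-cell wells (complete cell-killing) and DMSO (no toxicity), and curves were fitted and classified.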
IL-1B inflam inh: qHTS for Inhibitors of Inflammasome Signaling: IL-1-beta AlphaLISA Primary Screen | activity change, % at 57.5 µM | THP-1 LPS/ATP IL-1B secretion, AlphaLISA, 16 h; hits give low values | 360,000 tested, 4.7% active; in the data active = activity change below about -50%; inconclusive = mostly about -30% to -49%; note: % is set by controls: 0 for no effect and ±100 for the full control effect
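Secreted IL-1B measured by AlphaLISA bead assay after 16 h compound exposure of THP-1 cells; compounds (final up to 57.5 uM) added 1 h before LPS (250 ng/mL) and ATP (1.25 mM) stimulation; lower signal means less secretion.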
TGFb SMAD3 inh: qHTS for Inhibitors of TGF-b; HepG2 CAGA-GFP TGF-b/SMAD3 reporter, GFP fluorescence, 18 h; TGF-beta stimulated, 500 pg/mL final; Potency, µM (titrated, usually from 46.1 µM), without a hit: top-dose activity, negative = inhibition, hits mostly inhibitors; 410,000 tested, 1.2% active; AID 588855, 2011; note: potency is the fitted concentration of half-maximal effect; % is set by controls: 0 for no effect and ±100 for the full control effect; nearly all actives have a fitted effect of over 65% in size
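HEPG2 CAGA-GFP cells (1000/well, DMEM with 1% FBS) were pre-incubated 2 h at 37 degrees C, given compound by pin tool, then stimulated with TGF-beta at 500 pg/mL final for 18 h before per-cell GFP fluorescence imaging.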
TDP1 cell CPT: qHTS for Inhibitors of human tyrosyl-DNA phosphodiesterase 1 (TDP1): qHTS in cells in presence of CPT. chicken DT40 Tdp1-/-;hTDP1 cells + 20 nM CPT, ATP luminescence, 48 h. Potency, µM (highest dose often 46.2 µM), without a hit: at the highest dose activity change, negative = growth inhibition, usual class: inhibitors. 420,000 tested, 12% active. AID 686979, 2013; note: potency is the fitted concentration of half-maximal effect; % is set by controls: 0 for no effect and ±100 for the full control effect; nearly all actives have a fitted effect of over 55% in size
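Chicken DT40 Tdp1-/- cells complemented with human TDP1, 400 cells/well, exposed to compounds plus 20 nM camptothecin for at least 48 h at 37 C; viability read as ATP content by CellTiter-Glo luminescence.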
S-ASM inh: Inhibitors of Secretory Acid Sphingomyelinase (S-ASM): qHTS; Sphingomyelin phosphodiesterase (Homo sapiens), P17405; placental ASM, HMU-PC fluorogenic substrate, 60 min; Potency, µM (highest dose often 57.5 µM), without a hit: top-dose activity change, negative = inhibition, actives largely listed as inhibitors; 340,000 tested, 0.006% active; AID 504937, 2011; note: potency is the fitted concentration of half-maximal effect
Target sequence (P17405 47-631 limits assumed): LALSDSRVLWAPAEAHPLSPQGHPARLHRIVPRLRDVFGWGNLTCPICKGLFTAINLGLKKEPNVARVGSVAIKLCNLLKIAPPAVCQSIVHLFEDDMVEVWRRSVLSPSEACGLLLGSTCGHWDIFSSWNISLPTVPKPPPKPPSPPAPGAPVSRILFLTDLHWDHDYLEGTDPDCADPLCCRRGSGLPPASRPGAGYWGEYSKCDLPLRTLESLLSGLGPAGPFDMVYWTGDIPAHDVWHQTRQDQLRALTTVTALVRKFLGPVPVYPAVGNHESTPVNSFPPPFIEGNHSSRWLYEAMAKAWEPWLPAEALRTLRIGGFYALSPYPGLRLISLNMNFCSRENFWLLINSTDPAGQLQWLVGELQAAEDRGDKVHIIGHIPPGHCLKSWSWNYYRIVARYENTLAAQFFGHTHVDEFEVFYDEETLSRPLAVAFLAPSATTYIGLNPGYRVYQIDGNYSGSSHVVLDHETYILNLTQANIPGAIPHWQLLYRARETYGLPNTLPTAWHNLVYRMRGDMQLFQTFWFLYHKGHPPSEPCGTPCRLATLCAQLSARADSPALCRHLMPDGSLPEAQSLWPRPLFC
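Steps: dispense placental human ASM, pin compound, wait 10 min at room temperature, add HMU-PC0 substrate at 9 uM final, incubate 60 min at 37 °C, add stop solution raising pH to 10, read fluorescence.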
* = called active by the depositor; u = inconclusive; x = no result shown. Shown are actives, neighbours in structure and some others; about 19% of the full set was active somewhere. Unless noted, calls come from the whole dose curve; as a rule, active = well fitted curve in the direction sought with a large enough effect; inconclusive = small, poorly fitted or top-dose-only effect, or another doubt; inactive = no such curve, though single readings can be large; an effect the other way counts as inactive or inconclusive.

SMILES	TDP1 cell noCPT	HepG2 tox	IL-1B inflam inh	TGFb SMAD3 inh	TDP1 cell CPT	S-ASM inh
COCCNc1nc(-c2cc(C)n(CCc3ccc(OC)cc3)c2C)cs1	18µM*	-23%	-16	u	16µM*	-10%
CC(C)(C)NCC(=Cc1ccccc1)C(=O)c1ccccc1	2.1µM*	-100%	-102*	8.9µM*	2.1µM*	-1%
O=C(Nc1ccsc1C(=O)O)c1ccccc1Cl	-2%	9%	35	7%	5%	-1%
Cc1ccc(C(=O)N2[C@@H]3CN(C)C(=O)[C@@]2(C)[C@H]2C(=O)N(C)C(=O)[C@@H]32)cc1	-19%	-4%	21	u	1%	1%
COc1ccc(/C(N)=N/OC(=O)c2cccc([N+](=O)[O-])c2)cc1	u	11%	21	-16%	u	-1%
CC(C)CC(N)c1csc(NC(=O)Nc2ccccc2C(C)C)n1 (stereo unspecified)	15µM*	-98%	u	u	u	x
Cc1cc(C)c(OCCCNC2CCCC2)c(Br)c1	7.3µM*	-31%	-55*	1%	13µM*	-1%
COc1ccc(C2CCc3cc(OC)c(OC)cc3C2NC=O)cc1OC (stereo unspecified)	u	-5%	9	2%	-15%	x
C[C@@]1(C(=O)O)NCCc2cc(O)c(O)cc21	11µM*	x	x	x	11µM*	x
CCOC(=O)C1(CC2CC2)CCN(Cc2cnc(-c3ccc(OC)cc3)nc2)CC1	16µM*	-11%	33	-30%	u	-1%
O=C(O)CCSc1nnc(COc2cccc3ccccc23)n1-c1cccc(Cl)c1	-3%	1%	12	19%	20%	5%
COC(=O)C1=CN(c2ccc(F)cc2)C=C(C(=O)OC)C1c1cccc([N+](=O)[O-])c1	26µM*	13%	-1	10%	-25%	-1%
COc1ccc(C(=O)OCC(=O)NC2CC2)cc1S(=O)(=O)Nc1ccc(C)cc1	-29%	-3%	0	-2%	3%	6%
COc1ccc(C(C)(O)c2nc(-c3ccncc3)cs2)cc1 (stereo unspecified)	5.8µM*	-5%	61	19%	5.8µM*	x
CS(=O)(=O)N1N=C(c2cccs2)CC1c1ccccc1O (stereo unspecified)	-7%	-23%	-4	1%	-5%	4%
CC(NC(=O)CSc1nc2c(c(C(F)(F)F)n1)CCc1ccccc1-2)c1ccccc1 (stereo unspecified)	23µM*	0%	-16	-8%	u	-9%
C[C@H](CO)N1C[C@H](C)[C@@H](CN(C)C(=O)NC2CCCCC2)Oc2ccc(NS(=O)(=O)c3ccccc3)cc2C1=O	-18%	2%	-12	18%	-18%	3%
O=C(O)c1ccc(N2C(=O)c3[nH]nc(-c4ccccc4)c3C2c2cccc(F)c2)cc1 (stereo unspecified)	-5%	-8%	x	-19%	-12%	x
COc1ccc2[nH]c(C)c(CCNC(=S)Nc3ccccc3C)c2c1	u	-42%	-10	u	18µM*	-5%
O=C(C=C1SCCS1)/C=C/c1ccco1	u	-56%	-92*	-5%	u	-6%
Cc1ccc(NC(=O)c2c(C)oc3ccc(O)c(CN4CCCC4)c23)c(C)c1	u	0%	x	10%	u	x
CCOC(=O)c1ccc(NC(=O)CSc2nc3ncccc3[nH]2)cc1	21µM*	5%	-13	-6%	u	-3%
COc1ccc(-n2nc3c(c2NC(=O)CCl)CSC3)cc1	2.3µM*	-44%	-107*	u	2.6µM*	6%
O=C(CSc1nnnn1-c1ccccc1)Nc1ccc(N2CCOCC2)cc1	-13%	0%	19	58%	6%	4%
COc1ccc(-c2cc(=O)oc3cc(OC(=O)C4CCCCC4)ccc23)cc1	18µM*	-21%	-25	7%	u	5%
SMILES	TDP1 cell noCPT	HepG2 tox	IL-1B inflam inh	TGFb SMAD3 inh	TDP1 cell CPT	S-ASM inh
O=C(Nc1ccc(Cl)cn1)C1CCN(c2ncnc3c2nc2n3CCCCC2)CC1	16µM*	-18%	-91*	u	u	-7%
Clc1ncnc2scc(-c3ccccc3)c12	u	0%	-70*	0%	u	2%
Cc1nc2ccc(Br)cn2c1C(=O)N/N=C\c1ccccc1Cl	u	-15%	6	18%	u	-1%
O=C1CCCc2c1[nH]c1ccc(CN3CCCCC3)cc21	u	-28%	-52*	-5%	16µM*	3%
c1ccc2ncc(-n3ccnc3)cc2c1	-20%	-1%	-8	1%	4%	x
Cc1ccc(S(=O)(=O)Nc2ccc3c(c2)C(=O)N([C@H](C)CO)C[C@H](C)[C@@H](CN(C)C(=O)NC2CCCCC2)OCCCC[C@@H](C)O3)cc1	13µM*	-17%	-9	36%	21µM*	x
CCCCNc1c(-c2ccc(OC)c(Sc3ccc(OC)cc3)c2)nc2ccccn12	9.2µM*	-64%	-104*	u	4.1µM*	397%
CC(C)(C)NC(=O)CN(CC1CCCO1)C(=O)CNS(=O)(=O)c1ccc(F)cc1 (stereo unspecified)	-1%	-9%	7	1%	-2%	11%
Cc1ccc(C)c(N2CCN(C(=O)CN3CCSc4ccccc43)CC2)c1	x	-41%	x	u	x	x
